Assay results as given in PubChem BioAssay (NCI).
Compounds without any hit were thinned out: in the full panel of roughly 79,000, 15% have a hit. Values without a mark were called inactive. Activity calls are given as the source filed them. Rule as the data show it: active = growth inhibition above about 70%; inactive = the rest.

Experiment: NCI Yeast Anticancer Drug Screen. Data for the sgs1 strain (AID 173);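 also: 0% = growth of vehicle-only control cultures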
Details: S. cerevisiae sgs1 mutant, stronger effect = higher value
Protocol: Growth inhibition of yeast strains with defined genetic alterations is measured as a screen for potential anti-cancer activity. Selected strains with alterations in DNA damage repair or cell cycle control were exposed to compounds and growth inhibition was measured relative to vehicle treated controls. The strain used in this assay is sgs1

CCOC(=O)c1[nH]c2cccc3c2c1CC(Br)C3=O (stereo not given)
growth inhibition (at 1.2 µM): -8% | growth inhibition (at 3.7 µM): 14% | growth inhibition (at 11.0 µM): 27% | growth inhibition (at 33.0 µM): 68% | growth inhibition (at 100.0 µM): 80% (active)

COc1ccc(C(=O)NCCN(C)C)c2nc3ccccc3cc12
growth inhibition (at 1.2 µM): 15% | growth inhibition (at 3.7 µM): 16% | growth inhibition (at 11.0 µM): 10% | growth inhibition (at 33.0 µM): 10% | growth inhibition (at 100.0 µM): 62%

COc1ccc(CCN2C(=O)C=CC2=O)cc1OC
growth inhibition (at 1.2 µM): 1% | growth inhibition (at 3.7 µM): 5% | growth inhibition (at 11.0 µM): 38% | growth inhibition (at 33.0 µM): 98% (active) | growth inhibition (at 100.0 µM): 98% (active)

CCOC(=O)C1=C(C)NC(C)=C(C(=O)OCC)C1c1cccc([N+](=O)[O-])c1
growth inhibition (at 1.2 µM): -18% | growth inhibition (at 3.7 µM): -14% | growth inhibition (at 11.0 µM): 13% | growth inhibition (at 33.0 µM): 60% | growth inhibition (at 100.0 µM): 86% (active)

CN(C)/N=N/c1nc[nH]c1C(N)=O
growth inhibition (at 1.2 µM): -1% | growth inhibition (at 3.7 µM): -2% | growth inhibition (at 11.0 µM): 1% | growth inhibition (at 33.0 µM): 6% | growth inhibition (at 100.0 µM): 98% (active)

CCCCCC(=O)C(C)(c1nc2n(c1O)/C(=N/C(=O)Nc1ccc(Cl)cc1)N=N2)c1nc2n(c1O)/C(=N/C(=O)Nc1ccc(Cl)cc1)N=N2
growth inhibition (at 1.2 µM): 2% | growth inhibition (at 3.7 µM): 1% | growth inhibition (at 11.0 µM): 6% | growth inhibition (at 33.0 µM): 25% | growth inhibition (at 100.0 µM): 54%

CCN(CC)CCSc1c2ccccc2nc2cc(NCC(=O)Nc3ccccc3-c3ccccc3NC(=O)CNc3ccc4c(SCCN(CC)CC)c5ccccc5nc4c3)ccc12
growth inhibition (at 1.2 µM): -14% | growth inhibition (at 3.7 µM): -18% | growth inhibition (at 11.0 µM): -22% | growth inhibition (at 33.0 µM): 63% | growth inhibition (at 100.0 µM): 96% (active)

CC(C)OC(CCC#N)c1ccc(Cl)cc1 (stereo not given)
growth inhibition (at 1.2 µM): -20% | growth inhibition (at 3.7 µM): -11% | growth inhibition (at 11.0 µM): -8% | growth inhibition (at 33.0 µM): 17% | growth inhibition (at 100.0 µM): 40%
